Assay outcomes deposited in PubChem BioAssay by several laboratories.
A selection: hits, their analogues and other compounds. The true share with any hit is near 3.6%.
esBAF inh: Bmi1 luciferase reporter increase in mESCs, primary screen, esBAF inhibitor project, mouse ES cells, Bmi1 luciferase knock-in, single point; 24 h; 100% = twice the neutral-well signal; reporter increase, % at 12.5 µM; 350,000 compounds, 2% hits; in the data active = activation above about 40%; inconclusive = no clear call, values can overlap the other calls;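 note: 0% = median of the plate's neutral control wells and 100% = double that signal; a rise in the Bmi1 reporter signal indicates esBAF inhibition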
APOBEC3G inh: APOBEC3G DNA deaminase inhibitors, primary screen, biochemical, fluorescence, single-stranded DNA substrate, uHTS | recombinant A3G, ssDNA deamination FAM/TAMRA fluorescence | inhibition, % at 20 µM | 330,000 compounds, 0.28% hits | AID 493012, 2011;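 active = inhibition of at least 40% at 20 µM, with no more than 30% in the related APOBEC3A deaminase screen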;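 note: plate controls were DMSO wells with A3G for no effect and wells lacking A3G enzyme for full effect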
PHOSPHO1 inh: PubChem AID 1565; Phosphoethanolamine/phosphocholine phosphatase (Homo sapiens), Q8TCT1; recombinant PHOSPHO1, absorbance phosphatase assay; inhibition, % at 13.3 µM; 290,000 compounds, 1.1% hits; in the data active = inhibition above about 60%
Target sequence (Q8TCT1 whole entry, looked up): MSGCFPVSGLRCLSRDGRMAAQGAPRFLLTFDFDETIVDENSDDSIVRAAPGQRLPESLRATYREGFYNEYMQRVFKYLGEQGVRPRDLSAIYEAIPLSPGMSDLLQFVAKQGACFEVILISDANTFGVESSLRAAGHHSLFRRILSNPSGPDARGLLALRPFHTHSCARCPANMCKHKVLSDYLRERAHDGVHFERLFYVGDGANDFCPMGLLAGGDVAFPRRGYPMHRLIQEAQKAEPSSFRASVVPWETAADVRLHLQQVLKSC
Wnt act: Wnt/beta-catenin pathway activators, primary screen, cell-based, plate reader, single point; Wnt/beta-catenin reporter cell assay, activator; activation, % at 9.35 µM; 300,000 compounds, 1.2% hits; AID 743398, 2014; in the data active = activation above about 30%, passing the limit was not always enough; inconclusive = no clear call, values can overlap the other calls;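 note: 0% = neutral control wells and 100% = positive control wells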
APOBEC3A inh: APOBEC3A ssDNA deaminase inhibitors, primary screen, selectivity assay for APOBEC3G inhibitor project, biochemical, FAM/TAMRA oligo cleavage fluorescence; recombinant A3A, FAM/TAMRA ssDNA deamination fluorescence; AID 493011, 2011; DNA dC->dU-editing enzyme APOBEC-3A (Homo sapiens), P31941; 330,000 compounds, 0.41% hits; inhibition, % at 20 µM;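 active = at least 40% inhibition at 20 µM here, with at most 30% in a related deaminase screen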;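 note: plate controls were A3A with DMSO for no effect and wells lacking A3A enzyme for full effect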
Target sequence (P31941 whole entry, looked up): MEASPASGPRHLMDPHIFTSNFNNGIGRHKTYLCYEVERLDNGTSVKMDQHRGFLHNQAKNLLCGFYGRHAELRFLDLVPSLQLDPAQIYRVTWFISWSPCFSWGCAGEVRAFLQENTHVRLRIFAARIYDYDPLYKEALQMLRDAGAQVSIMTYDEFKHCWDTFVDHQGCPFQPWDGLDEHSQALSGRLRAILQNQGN
MITF TRPM1 HTS: activators of MITF-driven TRPM1 promoter reporter, primary screen, cell-based, SK-MEL-5, luciferase, single point; activation, % at 12.5 µM; 300,000 compounds, 0.75% hits; AID 588334, 2011; SK-MEL-5 TRPM1-promoter luciferase, 24 h; % of positive control, neutral wells = 0;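 active = mean activation of at least 80% with every replicate also reaching 80%; inconclusive = mean reaches 80% but some replicate falls short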;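 note: 0% = neutral control wells and 100% = parthenolide positive control wells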
Starred values were filed as active, the others as inactive; ? = inconclusive; / = not tested or not shown.

SMILES	esBAF inh	APOBEC3G inh	PHOSPHO1 inh	Wnt act	APOBEC3A inh	MITF TRPM1 HTS
CCCCCCC(=O)Nc1nc(C)c(-c2csc(Nc3ccccc3OC)n2)s1	-5.0	-9.5	79.2*	-2.2	-3.4	2.9
COc1ccc(NC(=O)Nc2ccc3c(c2)C(=O)N([C@@H](C)CO)C[C@@H](C)[C@H](CN(C)S(=O)(=O)c2cccs2)OCCCC[C@@H](C)O3)cc1	8.5	/	/	/	/	/
O=C(N/N=C/c1ccc(Cl)c([N+](=O)[O-])c1)c1ccc2c(c1)OCCO2	6.6	/	/	3.2	/	11.8
O=C(Nc1ccc(Br)cc1)c1cc2ccccn2n1	/	-6.0	22.6	52.6*	0.3	35.0
C(=C\c1nc(-c2ccncc2)no1)/c1ccccc1	20.3	1.4	-121.1	40.3*	0.4	70.2
CCCNC(=O)N1[C@H](CO)[C@@H]2c3ccccc3N(C(=O)Nc3ccccc3)C[C@@H]21	-1.7	/	/	/	/	/
CCOc1ccccc1Nc1nc(-c2sc(NC(=O)c3ccccc3)nc2C)cs1	/	8.8	87.7*	/	1.9	/
O=C(C[C@H]1C=C[C@H](NS(=O)(=O)c2ccccc2F)[C@@H](CO)O1)NCCCN1CCOCC1	-4.5	/	/	/	/	/
C[C@H](CO)N1C[C@H](C)[C@H](CN(C)C(=O)Nc2ccccc2)Oc2ccc(NC(=O)Nc3ccc4c(c3)OCO4)cc2C1=O	6.2	/	/	/	/	/
C[C@H]1CCCCO[C@@H](CN(C)C(=O)Nc2ccc(C(F)(F)F)cc2)[C@@H](C)CN([C@@H](C)CO)C(=O)c2cc(NC(=O)C3CCCCC3)ccc2O1	4.6	/	/	/	/	/
Cc1ccc(NC(=O)O/N=C/c2ccc(F)cc2)cc1	55.5*	-6.4	/	7.4	-2.8	/
C[C@@H]1CN([C@H](C)CO)S(=O)(=O)c2ccc(C3=CCCC3)cc2O[C@@H]1CN(C)Cc1ccccn1	0.5	/	/	/	/	/
O=C(CCl)c1ccc2[nH]c(=O)oc2c1	-1.1	-4.4	-27.8	35.9*	-2.5	-20.9
CO[C@@H]1CN(C)C(=O)c2ccc(NS(=O)(=O)c3ccccc3)cc2OC[C@H](C)N(Cc2nccs2)C[C@H]1C	-2.6	/	/	/	/	/
CSc1nc(N)n2nc(-c3ccc(Cl)cc3)cc2n1	?	1.9	22.5	48.7*	-3.5	/
CC(=O)Nc1ccc2c(CSc3nnc(N)s3)cc(=O)oc2c1	/	-9.6	69.1*	0.4	-30.7	2.7
COc1ccc(/C=C/C(=O)Nc2ccc3c(c2)CCC3)cc1OC	47.3*	-0.6	0.6	/	5.9	28.6
Cc1cccc(NC(=S)NNC(=O)c2ccccc2Br)c1	/	-8.6	39.5	/	-1.3	23.7
COc1ccccc1C#Cc1cnc2c(c1)C(=O)N([C@H](C)CO)C[C@H](C)[C@H](CN(C)C(C)=O)O2	-1.7	/	/	/	/	/
C=CCn1c(COc2ccc(F)cc2)nnc1SCC(=O)N1CC(=O)Nc2ccccc21	4.6	-3.4	73.5*	/	4.0	-8.9
Cc1ccc(SCn2nnc3ccccc3c2=O)c(C)c1	/	-4.6	27.5	27.3	-2.7	109.9*
O=C1/C(=C\c2ccsc2)N2CCC1CC2	-0.3	3.1	32.2	32.7*	1.7	2.7
CC(=O)Nc1ccc(NC(=O)C(C)OC(=O)/C(C#N)=C/c2ccc(N(C)C)cc2)cc1 (stereo not drawn)	66.0*	-5.6	/	19.5	1.6	81.2*
COc1ccc(-c2coc3cc(O)c(OC)cc3c2=O)cc1	23.1	-7.4	/	9.3	-4.9	66.6
Cc1cc2nc(-c3ccc(SCc4ccccn4)nc3)[nH]c2cc1C	64.0*	-8.6	11.9	?	0.3	66.5
SMILES	esBAF inh	APOBEC3G inh	PHOSPHO1 inh	Wnt act	APOBEC3A inh	MITF TRPM1 HTS
N#C[C@@H]1[C@@H](c2ccc(C#CC3(O)CCCC3)cc2)[C@@H](CO)N1C(=O)C1CC1	-3.4	/	/	/	/	/
Brc1ccc(-c2nnc(Cc3ccccc3)o2)cc1	/	-5.5	24.0	24.5	-1.1	/
Cc1cc(NC(=O)c2cc(C3CC3)on2)no1	48.6*	-0.2	11.8	0.9	4.5	/
CCN(Cc1ccccc1)C(c1cc2cc(C)cc(C)c2[nH]c1=O)c1nnnn1CCOC (stereo not drawn)	-1.2	-3.4	2.6	-0.7	-5.1	-1.5
COC(=O)c1ccccc1NC(=O)c1sc(Cl)nc1C	-8.1	-2.7	29.1	6.4	-4.4	8.1
COc1cccc(-c2ccc3c(c2)[C@@H]2[C@@H](CCN2C(=O)c2ccccc2F)[C@H](CO)N3C)c1	13.4	/	/	/	/	/
CC1(C)Cc2c(C#N)c(N)sc(=S)c2CO1	-1.4	30.2	79.5*	8.6	-2.9	13.7
CC(C)NC(=O)Nc1cccc2c1O[C@H](CN(C)CC1CCCCC1)[C@@H](C)CN([C@H](C)CO)C2=O	0.2	/	/	/	/	/
O=C(O)c1ccccc1NN=Cc1ccccc1	/	/	/	61.0*	/	39.9
Cc1cc(C(=O)Nc2cccc3ccccc23)oc1C	31.0	/	/	4.3	/	/
C[C@H]1CCCCO[C@H](CN(C)C(=O)Nc2cccc3ccccc23)[C@@H](C)CN([C@@H](C)CO)C(=O)c2cc(NS(=O)(=O)c3ccc(F)cc3)ccc2O1	-2.2	/	/	/	/	/
C[C@@H]1CCCCO[C@@H](CN(C)S(C)(=O)=O)[C@@H](C)CN([C@H](C)CO)C(=O)c2cc(NC(=O)Nc3ccc(C(F)(F)F)cc3)ccc2O1	2.9	/	/	/	/	/
COc1ccc(S(=O)(=O)Nc2ccc3c(c2)[C@@H]2C[C@H](CC(=O)NCC4CC4)O[C@@H](CO)[C@@H]2O3)cc1	0.6	/	/	/	/	/
Cc1ccc2nc(SCn3nnc4ccccc4c3=O)[nH]c2c1	/	-14.2	-31.2	-1.5	-7.7	33.7
Cc1ccc(S(=O)(=O)Nc2ccc3c(c2)C(=O)N([C@@H](C)CO)C[C@@H](C)[C@H](CN(C)C(=O)Nc2ccccc2)O3)cc1	-2.0	/	/	/	/	/
CCC(=O)N1[C@@H]2c3ccc(-c4ccc(F)cc4)c(=O)n3C[C@@H]2[C@@H](CO)[C@@H]1C(=O)NC1CCC1	-9.5	/	/	/	/	/
C[C@H](CO)N1C[C@H](C)[C@H](CN(C)CC2CC2)OCCCC[C@H](C)Oc2ccc(NS(=O)(=O)c3cn(C)cn3)cc2C1=O	-1.2	/	/	/	/	/
CSc1ccc(C2NN=C(c3ccccc3)S2)cc1 (stereo not drawn)	/	-4.6	/	-4.7	-2.8	/
Cc1noc(C)c1NC(=O)Nc1ccc2c(c1)C(=O)N([C@H](C)CO)C[C@H](C)[C@@H](CN(C)CC1CC1)OCCCC[C@H](C)O2	0.5	/	/	/	/	/
CCOc1ccc(NC(=O)Cn2ncc3ccccc32)cc1	50.7*	-5.0	-27.7	17.5	-1.3	72.9
C[C@@H](C(=O)Nc1ccc2c(c1)OCCO2)n1nnc2ccccc2c1=O	57.4*	-4.3	42.6	24.3	-3.1	101.1*
C/C(=N\NC(=O)c1ccc(CN2CCOCC2)cc1)c1ccc(NC(=O)c2ccccc2)cc1	65.6*	-5.0	28.5	9.9	-4.0	38.6
